Data from PubChem BioAssay (Tox21).
A number with no mark means an inactive call. Where a call stands in place of a potency, no number is given. Active and inactive are the calls of the source. The call rests on the fitted dose curve; in most records, active means well fitted activation curve with a large enough effect in the repeat runs; inconclusive means weak or mixed curves; inactive means flat fitted curve, though single readings scatter.

Test: A CellTox Green Cytotoxicity Assay to monitor cytotoxicity in HEK293 cells - 0 hour (AID 1224869); further: nearly all actives have a fitted effect of over 50% in size
Conditions: CellTox Green fluorescence; series mostly up to 76.8 µM
From the text: National Center for Advancing Translational Sciences [NCATS]
NIH Chemical Genomics Center [NCGC]
U.S. Environmental Protection Agency [EPA]
National Institutes of Environmental Health Sciences [NIEHS]
National Toxicology Program [NTP]
Cell-based models are critical for drug discovery. Determining the natural cytotoxic effects resulting from test compounds is an essential research activity. A CellTox Green Cytotoxicity Assay to monitor cytotoxicity in real time of continues cell culture during 40 hours of the compound treatment was used to screen Tox21 10K library compounds in Hek293 cells. CellTox Green Cytotoxicity Assay is a nonlytic, homogeneous, biofluorescent method to measure cytotoxicity in cell culture after experimental manipulation. The assay system uses a proprietary asymmetric cyanine dye that is excluded from viable cells but preferentially stains the dead cell's DNA. […] Viable cells produce no appreciable increases in fluorescence. Therefore, the fluorescence signal produced by the binding interaction with dead cell DNA is proportional to cytotoxicity.
The mixture of Hek293 cell suspension and reagents were dispensed at 600cells/6 ul/well in 1536-well tissue culture treated black solid bottom plates using a Multidrop dispenser. After the assay plates were incubated at a 37 C/5% CO2 incubator for 5 hours, 23 nL of compounds dissolved in DMSO, positive and negative controls was transferred to the assay plate by a pintool work station. The plates were incubated at 37 C for 40 hours. The fluorescence intensity were measured at 0h, 8h, 16h, 24h, 32h and 40h time points using ViewLux plate reader during compound treatment.
Potency means the concentration at half of the fitted maximal effect.

**Q.** Which Potency does the source give for `COC(=O)C1=C(C)NC(C)=C(C(=O)OCCN2CCN(C(c3ccccc3)c3ccccc3)CC2)C1c1cccc([N+](=O)[O-])c1` (stereo not given) here?
**A.** Its Potency is “inactive”.

**Q.** For `CCCCCCCCCCCCOC(=O)c1ccc(O)cc1`, which Potency is on record?
**A.** The Potency was “inactive”.

**Q.** For `Cc1cc(=O)oc2cc(O)cc(O)c12`, which Potency is on record?
**A.** The Potency was “inactive”.

**Q.** For `CCCCCCCCCCCCOCCOCCOCCOCCOCCOCCOCCOCCOCCO`, which Potency is on record?
**A.** The Potency was “inactive”.

**Q.** With `CCCCCCCCCCCC(=O)OCC(C)OC(=O)CCCCC(=O)O` (stereo not given) as the compound, how does the Potency read?
**A.** Its Potency is “inactive”.

**Q.** With `ClCCl` as the compound, how does the Potency read?
**A.** The Potency was “inactive”.

**Q.** For `Cc1ccc(-c2ccccc2)cc1`, which Potency is on record?
**A.** Its Potency is “inactive”.

**Q.** With `CC1(C)[C@@H](O)CC[C@]2(C)[C@H]3C(=O)C=C4[C@@H]5C[C@@](C)(C(=O)O)CC[C@]5(C)CC[C@@]4(C)[C@]3(C)CC[C@@H]12` as the compound, how does the Potency read?
**A.** The Potency was “inactive”.

**Q.** With `Cc1cc(-n2nc3ccc(Cl)cc3n2)c(O)c(C(C)(C)C)c1` as the compound, how does the Potency read?
**A.** Its Potency is “inactive”.

**Q.** Which Potency does the source give for `CCCCCCCCCCC[C@@H](C[C@@H]1OC(=O)[C@H]1CCCCCC)OC(=O)[C@H](CC(C)C)NC=O` here?
**A.** Its Potency is “inactive”.

**Q.** With `CCCCCCC1CCCC(=O)O1` (stereo not given) as the compound, how does the Potency read?
**A.** The Potency was “inactive”.

**Q.** Which Potency does the source give for `CCCNCCC` here?
**A.** The Potency was “inactive”.

**Q.** With `Cc1c(F)c(N2CCNC(C)C2)cc2c1c(=O)c(C(=O)O)cn2C1CC1` (stereo not given) as the compound, how does the Potency read?
**A.** Its Potency is “inactive”.

**Q.** For `O=c1c(O)c(-c2ccc(O)cc2O)oc2cc(O)cc(O)c12`, which Potency is on record?
**A.** The Potency was “inactive”.

**Q.** For `CC(CO)Oc1ccccc1` (stereo not given), which Potency is on record?
**A.** The Potency was “inactive”.

**Q.** With `C[Si](Cl)(c1ccccc1)c1ccccc1` as the compound, how does the Potency read?
**A.** Its Potency is “inactive”.

**Q.** With `C=C(C)C(=O)OCCCCCCCCCC` as the compound, how does the Potency read?
**A.** The Potency was “inactive”.

**Q.** With `O=C(Oc1ccccc1)Oc1ccccc1` as the compound, how does the Potency read?
**A.** The Potency was “inactive”.

**Q.** Which Potency does the source give for `O=C(/C=C/c1ccc(O)c(O)c1)O[C@@H](C(=O)O)[C@@H](OC(=O)/C=C/c1ccc(O)c(O)c1)C(=O)O` here?
**A.** The Potency was “inactive”.

**Q.** For `CCCC1CCC(=O)CC1`, which Potency is on record?
**A.** Its Potency is “inactive”.

**Q.** For `Cc1cccc2cccnc12`, which Potency is on record?
**A.** The Potency was “inactive”.

**Q.** With `Cc1ccc(N/N=c2\c(=O)cc/c(=N\Nc3ccc(S(=O)(=O)O)cc3)c2=O)c(C)c1` as the compound, how does the Potency read?
**A.** The Potency was “inactive”.

**Q.** For `c1ccsc1`, which Potency is on record?
**A.** Its Potency is “inactive”.

**Q.** Which Potency does the source give for `O=[N+]([O-])c1ccc(O)cc1C(F)(F)F` here?
**A.** The Potency was “inactive”.

**Q.** With `O=C1CCc2cc(OCCCCc3nnnn3C3CCCCC3)ccc2N1` as the compound, how does the Potency read?
**A.** The Potency was “inactive”.

**Q.** With `C=Cc1ccccc1C=C` as the compound, how does the Potency read?
**A.** Its Potency is “inactive”.

**Q.** With `Nc1ccc(C(=O)O)c(O)c1` as the compound, how does the Potency read?
**A.** The Potency was “inactive”.

**Q.** For `Clc1ccnc(Cl)n1`, which Potency is on record?
**A.** Its Potency is “inactive”.

**Q.** Which cytotoxicity does the source give for `NC[C@H]1O[C@H](O[C@H]2[C@H](O[C@@H]3O[C@H](CO)[C@@H](O)[C@H]3O)C(O)[C@H](N)C[C@@H]2N)[C@H](N)[C@@H](O)[C@@H]1O` (stereo not given in full) here?
**A.** Its cytotoxicity is -7.77% [at 6.97 µM].

**Q.** Which Potency does the source give for `CN1CCC[C@@H]1CCO[C@](C)(c1ccccc1)c1ccc(Cl)cc1` here?
**A.** The Potency was “inactive”.

**Q.** For `c1ccc(C(O[C@@H]2CCCN(CCc3ccc4c(c3)OCO4)C2)c2ccccc2)cc1`, which Potency is on record?
**A.** Its Potency is “inactive”.

**Q.** For `COc1cc2nc(N3CCN(C(=O)c4ccco4)CC3)nc(N)c2cc1OC`, which cytotoxicity is on record?
**A.** Its cytotoxicity is 2.18% [at 15.8 µM].

**Q.** For `CN(C)[C@@H](CCOc1cccc2ccccc12)c1ccccc1`, which Potency is on record?
**A.** The Potency was “inactive”.

**Q.** Which Potency does the source give for `Cc1c2ccccc2c(C)c2c1ccc1ccccc12` here?
**A.** Its Potency is “inactive”.

**Q.** For `O=[N+]([O-])c1cccc(C(F)(F)F)c1`, which Potency is on record?
**A.** Its Potency is “inactive”.

**Q.** With `Cc1cc(C)c(/C=C2\C(=O)Nc3ccccc32)[nH]1` as the compound, how does the Potency read?
**A.** The Potency was 10.7 µM (active).

**Q.** Which Potency does the source give for `CC(C)CCCCCOC(=O)CCS` here?
**A.** Its Potency is “inactive”.

**Q.** For `CCN(CCN)c1cccc(C)c1`, which Potency is on record?
**A.** The Potency was “inactive”.

**Q.** With `COc1ccc(-c2coc3cc(O)ccc3c2=O)cc1` as the compound, how does the Potency read?
**A.** Its Potency is “inactive”.

**Q.** With `O=C(O)c1cc(N=Nc2ccc([N+](=O)[O-])cc2)ccc1O` as the compound, how does the Potency read?
**A.** Its Potency is “inactive”.
